Records with an inconclusive call do not appear. A number with no mark means an inactive call. Calls come from the whole dose curve; as a rule, active = well fitted cell-killing curve with a large enough effect in the repeat runs; inconclusive = weak or mixed curves, or effect the other way; inactive = flat fitted curve, though single readings scatter.
assay: qHTS assay to identify small molecule antagonists of the retinoid acid receptor (RAR) signaling pathway - cell viability counter screen (AID 1159551); conditions: C3RL4 cells viability, ATP luminescence (CellTiter-Glo), 6 h; series mostly up to 92.4 µM; activity change, negative = cytotoxicity: at the top concentration; note: nearly all actives have a fitted effect of over 35% in size
From the text: U.S. Tox21 Program National Center for Advancing Translational Sciences [NCATS] NIH Chemical Genomics Center [NCGC] U.S. Environmental Protection Agency [EPA] National Institutes of Environmental Health Sciences [NIEHS] National Toxicology Program [NTP] U.S. Food and Drug Administration [FDA] Tox21 Assay Overview: All-trans Retinoic acid (atRA) is the potent natural metabolite of retinol and plays an important role in normal embryonic development and maintenance of cellular phenotype in adult animals. atRA is the activating ligand for the retinoic acid receptors (RARs) which form heterodimers with retinoid X receptors (RXRs) on the retinoic acid response element (RARE). Through activation of the RAR/RXRs nuclear receptors, atRA regulates the transcription of a large number of protein-coding genes and regulatory RNAs. Intracellular levels of atRA are controlled by the retinol signaling pathway (RSP) that regulates the biosynthesis and catabolism of atRA to maintain physiological levels. Chemicals that interfere with the RSP can cause abnormal intracellular levels of atRA and therefore are potential developmental toxicants. To assess compounds for the potential adverse effect on embryonic development through interfering with retinol signaling, a cell-based RARE luciferase reporter gene assay was used. C3RL4 cell line (OARSA/CFSAN/FDA, Laurel, MD) was used to screen Tox21 10K compound library for identifying inhibitors of the RSP. Also cytotoxicity was assessed by determining the viability of cells based on the quantitation of ATP.
Tox21 Assay Protocol Summary: C3RL4 cells were seeded at 1,000/well in 4 uL of assay medium into white solid 1,536-well tissue culture plates (Greiner Bio-One North America Inc. Monroe, NC) using a Multidrop Combi (Thermo Scientific, Waltham, MA) dispenser. After incubation at 37 C and 5% CO2 for an overnight, 23 nL of compounds dissolved in DMSO, positive control or DMSO only were transferred by a Pintool station (Kalypsys, San Diego, CA). One ul of 1 uM (final concentration) of Retinol was added right after the compound addition by using a Flying Reagent Dispenser (FRD) (Aurora Discovery, San Diego, CA). After 6 hr incubation at 37 C and 5% CO2, 5 uL of CellTiter-Glo reagent (Promega Corporation, Madison, WI) was added to each assay plate using an FRD. Luminescence was quantified on a ViewLux plate reader (PerkinElmer, Waltham, MA) after 30 min incubation at room temperature.
% is set by controls: 0 for no effect and ±100 for the full control effect.

| SMILES | activity change, negative = cytotoxicity |
| --- | --- |
| NC(=O)c1c(Cl)cccc1Cl | -0.103% |
| CCCCNc1ccccc1 | 0.442% |
| N#CCc1ccccc1[N+](=O)[O-] | -6.38% |
| CN(C)N=Nc1ccccc1 | -0.405% |
| CN(C)CCn1nnnc1SCC1=C(C(=O)O)N2C(=O)[C@@H](NC(=O)Cc3csc(N)n3)[C@H]2SC1 | -2.11% [at 42.5 µM] |
| CC(=O)O[C@H](CC(=O)[O-])C[N+](C)(C)C | 3.35% |
| CC(C)[C@H](N)C(=O)OCCOCn1cnc2c(=O)[nH]c(N)nc21 | -3.82% [at 42.5 µM] |
| COc1nc(C)nc(N)n1 | 0.622% |
| CC/C=C\CCCCO | 0.0064% |
| C1C2OC2C2C1C1CC2C2OC12 (stereo not given) | 3.12% |
| CC(C)CCCCCCN | 2.67% |
| NCCN1CCNC1=O | 0.444% |
| COc1cccc(Br)c1 | 3.23% |
| NCC[C@H](O)C(=O)N[C@@H]1C[C@H](N)[C@@H](O[C@H]2O[C@H](CN)[C@@H](O)[C@H](O)[C@H]2O)[C@H](O)[C@H]1O[C@H]1O[C@H](CO)[C@@H](O)[C@H](N)[C@H]1O | 2.52% [at 0.349 µM] |
| Nc1nc(F)nc2c1ncn2[C@@H]1O[C@H](CO)[C@@H](O)[C@@H]1O | 0.5% [at 42.5 µM] |
| CC(C)(O)C(=O)c1ccc(OCCO)cc1 | 3.73% |
| CCCCCCC(CCCCCCCCCCC(=O)OCC(COC(C)=O)OC(C)=O)OC(C)=O (stereo not given) | -0.0807% [at 42.5 µM] |
| Oc1cc(O)c2c(c1)O[C@H](c1ccc(O)c(O)c1)[C@H](O)C2 | 5.91% [at 42.5 µM] |
| CO[Si](CCCNCCC[Si](OC)(OC)OC)(OC)OC | 3.58% |
| O=C(O)/C=C/c1ccc(Cn2ccnc2)cc1 | -4.81% [at 42.5 µM] |

| SMILES | activity change, negative = cytotoxicity |
| --- | --- |
| C=C(C)C(=O)NCCC[N+](C)(C)C | -0.742% |
| OC/C=C/c1ccccc1 | 2.31% |
| FC(F)(F)C(F)(F)C(F)(F)C(F)(F)C(F)(F)C(F)(F)C(F)(F)C(F)(F)C(F)(F)C(F)(F)F | 5.5% [at 8.39 µM] |
| CC/C=C\C#N | 4.07% |
| CC1=CCC2C(C1)C2(C)C (stereo not given) | 4.52% |
| CC(=O)N[C@@H](CCC(N)=O)C(=O)O | 1.74% [at 42.5 µM] |
| C#CC(O)C(CC)CCCC (stereo not given) | -0.723% |
| NC(=O)c1ncn([C@@H]2O[C@H](CO)[C@@H](O)[C@H]2O)c1O | -2.3% [at 42.5 µM] |
| NC(CS)C(=O)O (stereo not given) | 2.83% [at 42.5 µM] |
| CC(=O)c1ccc(C)cc1 | 2.87% |
| O=Cc1ccccc1[N+](=O)[O-] | 5.52% |
| OC[C@H]1O[C@@H]2O[C@H]3[C@H](O)[C@@H](O)[C@@H](O[C@H]4[C@H](O)[C@@H](O)[C@@H](O[C@H]5[C@H](O)[C@@H](O)[C@@H](O[C@H]6[C@H](O)[C@@H](O)[C@@H](O[C@H]7[C@H](O)[C@@H](O)[C@@H](O[C@H]8[C@H](O)[C@@H](O)[C@@H](O[C@H]9[C@H](O)[C@@H](O)[C@@H](O[C@H]1[C@H](O)[C@H]2O)O[C@@H]9CO)O[C@@H]8CO)O[C@@H]7CO)O[C@@H]6CO)O[C@@H]5CO)O[C@@H]4CO)O[C@@H]3CO | 3.66% [at 42.5 µM] |
| CCCCCOC(=O)Nc1nc(=O)n([C@@H]2O[C@H](C)[C@@H](O)[C@H]2O)cc1F | 3.72% [at 42.5 µM] |
| CCN1CCCC(OC(=O)C(c2ccccc2)c2ccccc2)C1 (stereo not given) | -3.92% [at 42.5 µM] |
| COC(C(=O)O)c1ccccc1 (stereo not given) | 2.25% |
| CC(C)N1C(=O)c2ccccc2C1=O | 3.53% |
| CC(C)c1ccc2oc3nc(N)c(C(=O)O)cc3c(=O)c2c1 | -0.8% [at 42.5 µM] |
| C=C(C)C(=O)OCCCCCCCCCCCCCCCCCC | -0.339% [at 19 µM] |
| c1ccc(SCCSc2ccccc2)cc1 | -0.322% |
| c1ccc2cnncc2c1 | 0.685% |

— PubChem BioAssay (Tox21)
